Assay outcomes from PubChem BioAssay.
Sm TGR block – qHTS Assay for the Inhibitors of Schistosoma Mansoni Peroxiredoxins | purified TGR, DTNB reduction, TNB absorbance 405 nm | Potency, µM (top dose mostly 114 µM), for the others: at the top dose activity change, negative = inhibition, actives largely listed as inhibitors | 3% of 360,000 active | AID 485364, 2010; also: potency is read from the fitted curve at half-maximal effect; % is scaled to controls: 0 for no effect and ±100 for the full control effect; nearly all actives have a fitted effect of over 60% in size
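Kinetic colorimetric format: TGR-catalysed, NADPH-driven DTNB reduction monitored via TNB absorbance. Enzyme dispensed at 20 nM; compound exposure 15 min at room temperature before reaction start.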
Cycloheximide cs – Cycloheximide Counterscreen for Small Molecule Inhibitors of Shiga Toxin. cell reporter, cycloheximide protein synthesis inhibition counterscreen. max response, %. 12% of 300,000 active. AID 2314, 2010; in the data active = max response mostly above about 13%, no sharp cut-off; inactive = mostly below about 14%; also: read at 38.3 µM for the half of the compounds with a filed dose; 0% is about no effect
Pf growth 48h – Primary qHTS for delayed death inhibitors of the malarial parasite plastid, 48 hour incubation. Potency, µM (doses to about 28.7 µM), inactives show at the top dose activity change, negative = inhibition, usual class: inhibitors. AID 504832, 2011. P. falciparum luciferase growth in erythrocytes, 48 h. 5.9% of 310,000 active; also: potency is read from the fitted curve at half-maximal effect; % is scaled to controls: 0 for no effect and ±100 for the full control effect
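In quantitative HTS format, infected erythrocytes bearing luciferase-reporter parasites were treated for a single generation at 37 C. Luminescence after adding detection reagent served as the growth measure.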
Pf growth 96h – Primary qHTS for delayed death inhibitors of the malarial parasite plastid, 96 hour incubation. 6.9% of 320,000 active. P. falciparum luciferase reporter growth, 96 h. Potency, µM (doses to about 28.7 µM), for the others: top-dose activity change, negative = inhibition, usual class: inhibitors. AID 504834, 2011; also: potency is read from the fitted curve at half-maximal effect; % is scaled to controls: 0 for no effect and ±100 for the full control effect
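Plates of compound plus infected erythrocytes (2% hematocrit, 0.05% parasitemia final) incubate 96 hours, 37 C, 5% CO2. Detection reagent added; reduced luminescence from the parasites' luciferase reporter flags inhibition.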
NS1 inh – qHTS Assay for Inhibitors of Influenza NS1 Protein Function. Potency, µM (highest dose often 46.1 µM), for the others: at the top dose activity, positive = more growth. AID 2326, 2010. 0.4% of 270,000 active; calls by dose curve; also: potency is read from the fitted curve at half-maximal effect; actives are rising curves; nearly all actives have a fitted effect of over 50% in size
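S. cerevisiae expressing influenza A NS1, grown in glucose, washed, then diluted 1:100 into pH 6.0 -URA galactose medium with 23 nl compound. Growth recovery read as OD600; NS1-free strain serves as control.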
Shiga inhibitor – A qHTS for Small Molecule Inhibitors of Shiga Toxin; inhibition, % at 38.7 µM; AID 2315, 2010; Vero cells, Shiga toxin protein synthesis inhibition reporter; 9.2% of 290,000 active; in the data active = inhibition mostly above about 28%, no sharp cut-off; inactive = mostly below about 43%; also: 0% is about no effect
* hit, by the source's call; i = inactive; ? = inconclusive; . = not tested or not shown; [ ] = remark or other dose. The list is not random: actives were taken first. Their share in the collection is about 21%. Unless noted, calls follow the shape of the dose curve; as a rule, active = well fitted curve in the direction sought with a large enough effect; inconclusive = small, poorly fitted or top-dose-only effect, or another doubt; inactive = no such curve, though single readings can be large; an effect the other way counts as inactive or inconclusive.

SMILES	Sm TGR block	Cycloheximide cs	Pf growth 48h	Pf growth 96h	NS1 inh	Shiga inhibitor
CCN(CC)c1ccc(NC(=O)COc2ccccc2C#N)cc1S(=O)(=O)Nc1ccccc1OC	4%	-3	1.7µM*	9.3µM*	5%	17
CCNS(=O)(=O)c1ccc(NC(=S)N2CCc3ccccc32)cc1	-16%	7	-12%	-6%	1%	-10
COc1ccc(C(=O)N2CCCC(CO)(Cc3ccccc3C)C2)o1 (centres undefined)	45µM*	7	-30%	?	9%	12
CCOC(=O)C1=NN(c2ccccc2)C(=O)/C1=C\c1ccc(N(C)C)cc1	0%	-2	8%	7%	-18%	10
CCc1ccccc1NC(=O)CN1C(=O)CCn2nc(-c3cccn3C)cc21	-4%	.	.	.	.	.
C[C@@H]1CC[C@H]2[C@@H](C)C(=O)O[C@@H]3OC4(C)CC[C@@H]1[C@]32OO4	.	-6	.	.	.	-10
CCS(=O)(=O)c1ccc2oc(Nc3ccccc3C)nc2c1	-21%	54*	128%	i	-6%	69*
CC(C)c1ccc(COc2ccc(C(=O)N3CCOCC3)cc2)cc1	.	16*	-16%	-5%	1%	70
CCOC(=O)c1[nH]c2ccc(Br)cc2c1NC(=O)CCN1CCCC(C)(C)C1	-3%	9	?	?	?	7
O=C(CSc1ccccc1)Nc1ccc(N2CCOCC2)c(F)c1	0%	57*	93%	86%	9%	120*
C[C@]12CCC3C(CCC4=C(Cl)C(=O)CC[C@@]43C)C1CCC2O (some centres undefined)	.	.	?	11µM*	.	.
O=C1NCCCCC1NS(=O)(=O)c1ccc(Cl)cc1 (centres undefined)	5%	2	11%	32%	-1%	-15
CC(=O)N1CCc2c(sc3c2c(=O)n(-c2ccccc2)c(=O)n3CC(=O)c2ccc(Cl)cc2)C1	-3%	.	.	.	.	.
COc1ccc(CC(=O)c2ccc(O)cc2O)cc1	8%	49*	85%	-42%	-54%	59*
CC(=O)NCCC(=O)Nc1sc2c(c1-c1nc3ccccc3[nH]1)CCCC2	0%	11	?	?	-16%	9
CCC/C=N/NC(=O)c1ccc(F)cc1	-2%	24*	?	-20%	.	75*
C(CCc1nnc2c(n1)CCCC2)Cc1nnc2c(n1)CCCC2	.	.	.	.	2%	.
OCC[C@H]1C[C@H](O)[C@@H](O)[C@@]2(OCc3ccccc32)O1	45µM*	.	-4%	66%	.	.
COc1ccccc1N1C(=N)S/C(=C\c2ccc(-c3ccccc3C(=O)O)o2)C1=O	20µM*	1	-6%	1%	?	-6
COC(=O)C1=C(c2cccc3c2S(=O)(=O)c2ccccc2-3)C[C@@H]2CC[C@H]1N2C(=O)N1CCOCC1	-13%	.	10µM*	6.6µM*	.	.
O=C(c1ccccc1)c1c(O)nc(-c2ccccc2)n(-c2ccccc2)c1=O	-18%	54*	46%	94%	3%	78*
Cc1ccc(C(=O)N2CCOCC2)cc1S(=O)(=O)N1CCCCC1	-22%	-3	-5%	?	8%	-2
COc1ccc(CN(CCC(c2ccccc2)c2ccc(OC(C)C)cc2)C(=O)CCl)cc1OC (centres undefined)	?	10	?	3.7µM*	2%	-9
CCOC(=O)Cc1cc(=O)n2[nH]c(-c3ccccc3)cc2n1	2%	-2	25%	3%	21%	-3
FC(F)(F)c1ccc2c(c1)nnn2C1CCN(Cc2nnnn2Cc2ccccc2)CC1	-6%	0	7.4µM*	10µM*	-11%	3
CCC(=O)Oc1c(C(=O)CC)cc2c(C)cc(=O)oc2c1C	3%	-3	25%	45%	-11%	19
COc1ccc(C)cc1N1CC(C(=O)OCc2nc(N)nc(Nc3ccccc3C)n2)CC1=O (centres undefined)	9%	.	-26%	2%	.	.
